Compound activity (PubChem)
p53ts 32C tox: cytotoxicity in p53ts cells at permissive temperature; 0.93% of 130,000 active; Potency, µM (top dose mostly 46.1 µM), actives largely listed as cytotoxic; H1299-p53A138V at 32C, ATP luminescence viability, 24 h; also: nearly all actives have a fitted effect of over 55% in size
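H1299-p53 A138V cells (temperature-sensitive p53) exposed 24 h to up to 46 uM compound at 32C, where p53 is wild-type in conformation. Viability read as ATP luminescence and normalised to DMSO and 100 uM tamoxifen. AC50 fitted with the Hill equation.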
FLuc inh: firefly luciferase inhibition. Potency, µM (doses to about 57.1 µM), actives largely listed as inhibitors. purified firefly luciferase, luminescence, 8 min. 2.2% of 72,000 active. P08659; also: nearly all actives have a fitted effect of over 40% in size
Target sequence (P08659 whole entry, looked up): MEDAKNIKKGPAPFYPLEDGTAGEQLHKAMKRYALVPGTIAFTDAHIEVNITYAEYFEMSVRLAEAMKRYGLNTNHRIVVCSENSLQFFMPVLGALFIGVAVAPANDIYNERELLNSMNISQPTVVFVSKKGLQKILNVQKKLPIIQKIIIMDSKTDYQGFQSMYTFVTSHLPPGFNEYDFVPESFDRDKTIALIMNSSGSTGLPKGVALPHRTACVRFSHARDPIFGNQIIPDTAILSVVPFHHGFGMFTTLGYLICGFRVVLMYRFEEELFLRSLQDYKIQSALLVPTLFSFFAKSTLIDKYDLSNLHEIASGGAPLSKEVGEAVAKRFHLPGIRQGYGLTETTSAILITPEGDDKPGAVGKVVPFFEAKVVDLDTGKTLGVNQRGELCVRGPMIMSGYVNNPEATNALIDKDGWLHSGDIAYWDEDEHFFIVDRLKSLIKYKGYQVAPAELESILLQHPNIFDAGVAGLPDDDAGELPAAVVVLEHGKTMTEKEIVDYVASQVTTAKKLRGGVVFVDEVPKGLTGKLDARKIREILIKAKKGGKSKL
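Inhibition of light generation by firefly luciferase from ATP and luciferin was profiled with concentration-response curves per sample, ATP held at 10 uM within the enzyme's linear range. Plates were read by luminescence after an 8-minute ambient incubation.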
p53ts 39C tox: p53ts cell cytotoxicity, nonpermissive temperature. H1299-p53A138V viability at 39C, ATP luminescence, 24 h. Potency, µM (series often up to 46.1 µM), usual class: cytotoxic. 1.5% of 130,000 active. AID 902; also: nearly all actives have a fitted effect of over 55% in size
Each line names hits and unclear results; the compound was inactive in the other large screens. Only some compounds are listed: those with a hit (about 2.5% of all), similar ones and a draw of the others. Calls follow the shape of the dose curve; as a rule, active = well fitted curve in the direction sought with a large enough effect; inconclusive = small, poorly fitted or top-dose-only effect, or another doubt; inactive = no such curve, though single readings can be large; an effect the other way counts as inactive or inconclusive.

Cc1ccc(C(=O)Nc2ccc(C(=O)OCc3cc(=O)n4ccsc4n3)cc2)cc1	none (no result: FLuc inh)
Cc1cn2c(=O)cc(COC(=O)c3cccc(NC(=O)c4ccc(C(C)(C)C)cc4)c3)nc2s1	p53ts 32C tox 2.51µM, p53ts 39C tox 3.16µM (no result: FLuc inh)
c1nnc(NC2=NCCCCC2)s1	none
CCOc1ccccc1/C=C/c1onc(C)c1S(=O)(=O)N1CCC(C(=O)N(CC)CC)CC1	none (no result: FLuc inh)
Cc1ccn2cc(-c3ccc(C)c(NS(=O)(=O)c4ccc(Cl)cc4)c3)nc2c1	none (no result: FLuc inh)
Cc1nn(C(C)C(=O)NC2CCC(C)CC2)c(=O)c2c1sc1ccccc12 (stereo not drawn)	p53ts 32C tox 11µM, p53ts 39C tox 10µM (no result: FLuc inh)
C=C1CC[C@H]2C(C)(C)[C@H](O)CC[C@]2(C)[C@@H]1COc1ccc2ccc(=O)oc2c1	none (no result: p53ts 32C tox, p53ts 39C tox)
CCc1cccc(CC)c1NC1=NS(=O)(=O)c2ccccc21	none (no result: FLuc inh)
CC[C@@H]1[C@H]2CCCCN3[C@@H]2[C@@H](C[C@H]3[C@@H]2C[C@H](C)C(=O)O2)[C@@H]2[C@H]1OC(=O)[C@H]2C	none (no result: p53ts 32C tox, p53ts 39C tox)
CCC(=O)Oc1ccc(-c2nc3ccccc3c(=O)o2)cc1	p53ts 32C tox inconclusive (no result: FLuc inh)
CCN(CCN(C)C)C(=O)C1CCN(S(=O)(=O)c2c(C)noc2/C=C/c2ccccc2F)CC1	p53ts 39C tox 12.6µM (no result: FLuc inh)
COc1cc(NC(=O)CCCSc2nc(-c3ccco3)cc(C(F)(F)F)n2)cc(OC)c1OC	none (no result: FLuc inh)
c1ccc2c(c1)NC1(CCCCC1)n1c-2nc2ccccc21	p53ts 32C tox inconclusive, FLuc inh 12.6µM, p53ts 39C tox inconclusive
Cc1cn2c(=O)cc(COC(=O)c3ccc(NC(=O)c4ccc(C(C)(C)C)cc4)cc3)nc2s1	none (no result: FLuc inh)
Cc1ccc(C(=O)Nc2cccc(C(=O)OCc3cc(=O)n4c5c(sc4n3)CCCC5)c2)cc1	none (no result: FLuc inh)
COc1ccc(C)cc1NC(=O)C(Cc1ccccc1)NS(=O)(=O)c1ccc(Br)s1 (stereo not drawn)	p53ts 32C tox inconclusive, p53ts 39C tox 13µM (no result: FLuc inh)
COc1ccc(-c2cc(C(=O)NCc3ccc(F)cc3)c3c(-c4ccc(F)cc4)[nH]nc3n2)cc1OC	p53ts 32C tox inconclusive, p53ts 39C tox 12.6µM (no result: FLuc inh)
CCOC(=O)CNC(=O)CSc1nc(C)cc(C)c1C#N	none
CCOc1ccccc1CNC(=O)c1cnc2sc(N3CCCC3)nn2c1=O	none (no result: FLuc inh)
c1ccc2nc3c(nc2c1)[nH]c1ccccc13	p53ts 32C tox inconclusive, FLuc inh 15.8µM, p53ts 39C tox inconclusive
CCN1CCN(Cc2ccc(NC(=O)Nc3ccccc3OC)cc2)CC1	p53ts 32C tox 7.9µM, FLuc inh inconclusive, p53ts 39C tox 10µM
COC(=O)c1c(NC(=O)c2cc3nc(-c4ccc(OC)cc4)cc(C(F)(F)F)n3n2)sc2c1CCCC2	none (no result: FLuc inh)
O=C(O)Cn1nc(N2CCN(c3ccccc3)CC2)ccc1=O	none (no result: FLuc inh)
COc1ccc(CNC(=O)c2cc3cccc4c3n2CC(C)S4)cc1OC (stereo not drawn)	none (no result: FLuc inh)
CCCCCCC1=Cc2cc(OC)c(OC)cc2C(C(C(C)=O)C(=O)OC)O1 (stereo not drawn)	none (no result: FLuc inh)
O=C(O)[C@@H]1CCCN1Cc1ccc2c(c1)OCO2	none
O=C(O)C1CCCN1S(=O)(=O)c1cccc2cccnc12 (stereo not drawn)	none
CC(=O)Nc1cccc(NC(=O)c2ccco2)c1	none (no result: FLuc inh)
CCc1ccccc1N1CC(c2nc3ccccc3n2CCCOc2ccc(Cl)cc2)CC1=O (stereo not drawn)	p53ts 32C tox inconclusive, p53ts 39C tox 20µM (no result: FLuc inh)
FC(F)(F)c1ccccc1-c1nc(Nc2ccncc2)c2ccccc2n1	p53ts 32C tox inconclusive, p53ts 39C tox inconclusive
CCCCCCCCCC[Si](C)(C)CCC(=O)N[C@@H](Cc1ccc(C)cc1)c1ccccc1	none
C[C@H]1[C@H](C)CC[C@]2(C(=O)O)CC[C@]3(C)C(=CC[C@@H]4[C@]5(C)C[C@H](O)[C@@H](O)[C@@](C)(CO)[C@@H]5[C@H](O)C[C@@]43C)[C@H]12	none
Cc1cccc(Cn2c(=O)n(CCCC(=O)NCc3ccccc3Cl)c(=O)c3ccccc32)c1	p53ts 39C tox inconclusive (no result: FLuc inh)
CC1(C)N=C(N)N=C(N)N1c1cccc(OCc2cccc([N+](=O)[O-])c2)c1	none
CN(C)c1ccc(-c2ccc3ncnc(N(C)Cc4ccco4)c3c2)cc1	none
O=C(NCC(c1cccnc1)N1CCc2ccccc2C1)C(=O)Nc1ccccc1 (stereo not drawn)	none (no result: FLuc inh)
COc1cc(OC)cc(C(=O)Nc2cc(-c3nc4ccccc4s3)ccc2OC)c1	none (no result: FLuc inh)
COc1cc(C(=O)O)ccc1OCC(=O)N1CCOCC1	none
NC[C@H](O)C1CCCCCCC1	p53ts 32C tox inconclusive
COC(=O)CCn1nnc(-c2ccc(C(C)C)cc2)n1	p53ts 32C tox inconclusive, FLuc inh 12.6µM, p53ts 39C tox inconclusive
O=C(O)[C@@H](O)[C@@H](O)[C@@H](O)[C@@H](O)c1nc2ccccc2s1	none
COc1c(Cl)cc(C(=O)Nc2cccc(-c3nc4ccccc4[nH]3)c2)cc1Cl	p53ts 32C tox inconclusive, p53ts 39C tox 13µM (no result: FLuc inh)
O=C(O)c1cccc(COc2ccccc2Cl)c1	p53ts 32C tox 10µM, FLuc inh 6.31µM, p53ts 39C tox 12.6µM
COc1ccc(Nc2nc(-c3cccc(Cl)c3)c3c(n2)-c2ccccc2OC3)cc1	none (no result: FLuc inh)
Br/C(=N\Nc1nn[nH]n1)c1ccncc1	none
Cc1cc(C(=O)CNCc2ccco2)c(C)n1-c1ccc(F)cc1	p53ts 32C tox inconclusive, FLuc inh 25µM, p53ts 39C tox inconclusive
Cn1ccnc1SCc1cn2cc(Br)ccc2n1	p53ts 32C tox inconclusive, FLuc inh 15.8µM, p53ts 39C tox inconclusive
NC(N)=N/N=C(/c1ccccc1)c1ccc(O)cc1O	none
CN(C)C1CCN(C(=O)c2ccc(-n3c(=O)c(=O)[nH]c4ccccc43)cc2)C1 (stereo not drawn)	none (no result: FLuc inh)
COc1ccc(NC(=O)CCCS(=O)(=O)c2nc(-c3ccc(OC)c(OC)c3)cc(C(F)(F)F)n2)cc1OC	p53ts 32C tox inconclusive, p53ts 39C tox 2.5µM (no result: FLuc inh)
CC1(C)OC[C@@H]2O[C@H](n3cnc4c(N)nc(Cl)nc43)[C@@H](OS(C)(=O)=O)[C@@H]2O1	none
COc1cc2c(cc1O)[C@@H](c1cc(O)c(O)c(OC)c1)[C@@](O)(C(=O)O)[C@@H](CO)[C@@H]2O	none
N[C@@H](CSS(=O)(=O)O)C(=O)O	none
Cc1ccc(/C=N/n2nnnc2N)o1	none (no result: p53ts 32C tox, p53ts 39C tox)
Oc1ccc(Nc2nc(N3CCCC3)c3ccccc3n2)cc1	p53ts 32C tox inconclusive, p53ts 39C tox inconclusive
O=C(c1cc2ccc3cccnc3c2[nH]1)N1CCCCC1	p53ts 32C tox 1.6µM, p53ts 39C tox 0.63µM (no result: FLuc inh)
O=C1[C@H]2[C@H]3[C@H](O)[C@H](O)C/C(=N/OC[C@@H](O)COCc4ccco4)[C@@H]3CC[C@@H]2C(=O)N1C[C@@H]1CCCO1	none
O=c1cc(-c2ccccc2)oc2c(O)c(O)ccc12	p53ts 32C tox inconclusive, p53ts 39C tox 12.6µM (no result: FLuc inh)
Oc1c(Br)cc(Br)cc1CN(Cc1cc(Br)cc(Br)c1O)C1CCCCC1	none
CCCn1c(-c2ccc(F)cc2)nc2c(NCCCCN(C)C)nc(C)nc21	none (no result: FLuc inh)
CCCN(C(=O)NCc1noc2ccc(C)cc12)c1ccc(Cl)c(Cl)c1	none (no result: FLuc inh)
CCc1ccc(S(=O)(=O)c2nnn3c2nc(Nc2ccc(NC(C)=O)cc2)c2sccc23)cc1	p53ts 32C tox inconclusive, p53ts 39C tox 13µM (no result: FLuc inh)
COc1ccc(Cn2c(CNS(=O)(=O)c3ccc(C)c(C)c3)nc3cccnc32)cc1	none (no result: FLuc inh)
CCCCCCc1c(O)c2ccccc2[nH]c1=O	none
Cc1ccc(N=c2oc3cc(O)ccc3cc2C(N)=O)cc1	p53ts 32C tox inconclusive, FLuc inh 13µM, p53ts 39C tox 7.9µM
COCCn1c(=O)c(-c2ccc(F)cc2)nc2cnc(N3CCOCC3)nc21	none
Cc1cc(C)c(C#N)c(SCC(=O)Nc2ccccc2C(N)=O)n1	p53ts 32C tox 13µM, p53ts 39C tox 2µM
